Compound activity (PubChem BioAssay)
This is a sample that favours compounds with a hit; in the whole collection about 1.4% have one here.
PrP 5UTR inh – suppresses PrP 5' UTR mRNA reporter expression; 340,000 tested, 0.35% active; cell-based PrP 5' UTR mRNA reporter, plate reader; inhibition, % (test concentration not listed); AID 488862; in the data active = inhibition above about 52%; note: 0 = median of the neutral control wells
Vc quorum ag – induces V. cholerae light production without autoinducers. AID 588436. 350,000 tested, 0.16% active. activation, % at 18.7 µM. V. cholerae BH1578 lux reporter, luminescence, 6 h; in the data active = activation mostly above about 9.7%, no sharp cut-off
PrPC TRFRET – cell surface PrPC inhibition, primary TR-FRET screen; TR-FRET read-out; AID 720596; inhibition, % at 13.8 µM; 370,000 tested, 0.43% active; in the data active = inhibition above about 24%; note: 0% = median of the test wells and 100% = reference compound wells
FadD28 binding – inhibitors of Mycobacterium tuberculosis FadD28 bisubstrate binding; FadD28 bisubstrate probe binding, fluorescence polarization; inhibition, % at 12.5 µM; 360,000 tested, 0.22% active; AID 588549; in the data active = inhibition above about 8.5%, passing the limit was not always enough
SSB-PriA inh – K. pneumoniae PriA-SSBct interaction inhibition. 430,000 tested, 0.6% active. AlphaScreen SSBct-PriA binding, biotinylated peptide. inhibition, % at 33 µM; in the data active = inhibition mostly above about 37%, no sharp cut-off; inactive = mostly below about 20%;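 note: plate controls were negative control peptide for no effect and reference peptide for full effect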
PrPC confirm – confirmation of inhibitors of cell surface human prion protein; shares compounds with PrPC TRFRET; cell surface PrPC level, TR-FRET; inhibition, % at 13.8 µM; 1,500 tested, 65% active; AID 743200; in the data active = inhibition above about 25%
LD9 cytotox – counter-screen for PrPc inhibitors: cytotoxicity in LD9 cells; 1,500 tested, 29% active; shares compounds with PrPC TRFRET; inhibition, % at 13.8 µM; luminescence viability; AID 743201; in the data active = inhibition above about 9.5%
The depositor's hits bear a star; i = inactive; x = no result shown.

SMILES	PrP 5UTR inh	Vc quorum ag	PrPC TRFRET	FadD28 binding	SSB-PriA inh	PrPC confirm	LD9 cytotox
Cc1c(C(=O)Nc2ccncc2)sc2nc(-c3ccc(F)cc3)cn12	-19	0	56*	-2	17	53*	12*
CCN(CC)c1ncnc2ccc(Br)cc12	9	i	39*	-4	-15	41*	-4
O=C(NCCC(O)c1ccsc1)C(=O)Nc1ccc(OC(F)(F)F)cc1 (stereo unspecified)	x	x	x	x	-1	x	x
COc1ccc2nc3cc(Cl)ccc3c(Nc3cc(CN4CCCC4)c(O)c(CN4CCCC4)c3)c2n1	x	0	45*	-7	x	42*	37*
N#CC1=C2SCN(Cc3ccccc3)CN2C(=O)CC1c1cccs1 (stereo unspecified)	-19	0	27*	1	-7	56*	-3
Cc1ccc(C(=O)Nc2cc(S(=O)(=O)N3CCOCC3)ccc2N2CCCC2)cc1	-28	i	46*	-2	-3	50*	-8
O=C1[C@H]2[C@@H](c3ccccc3)N[C@]3(CCCN(Cc4ccc(Cl)cc4)C3=O)[C@H]2C(=O)N1Cc1ccccc1	x	0	27*	-6	x	3	-10
COc1ccc(CCNC(=O)CSc2nn3c(=O)c(C)nnc3s2)cc1OC	-5	i	25*	-1	-16	3	-8
CCN(C(=O)COC(=O)c1ccccc1Nc1ccccc1)c1c(N)n(Cc2ccccc2)c(=O)[nH]c1=O	-15	i	33*	-5	1	24	-3
COc1cccc(NC(=O)CNc2cc(S(=O)(=O)N3CCOCC3)ccc2N2CCCC2)c1	-22	-1	4	-2	22	x	x
O=C(O)c1cccc(S(=O)(=O)Nc2ccc(NS(=O)(=O)c3cccc(C(=O)O)c3)cc2)c1	x	x	x	x	-8	x	x
Cc1ccc(S(=O)(=O)n2nc(C)c(Cl)c2C)c(C)c1	x	x	x	x	-51	x	x
COc1ccccc1NC(=O)c1ccc(NC(=O)COC(=O)c2ccc(O)cc2)cc1	-7	-2	-1	-2	-11	x	x
CC(C)C(=O)NC(c1cccc([N+](=O)[O-])c1)c1ccc2cccnc2c1O (stereo unspecified)	22	0	29*	-5	-1	22	28*
CC1CC(C)C(=O)C(C(CC2CC(=O)NC(=O)C2)OC(=O)CC(=O)c2ccccc2)C1 (stereo unspecified)	28	-11	85*	-1	-7	95*	31*
O=S(=O)(Nc1ccc(F)cc1)N1CCCCCC1	-5	-4	-7	0	-13	x	x
CCOC(=O)c1c(-c2ccc(Cl)cc2)csc1NC(=O)CSc1cc(C)c2ccccc2n1	x	x	x	x	-1	x	x
Cc1cccc(N2CCN(C(=O)c3cc(S(=O)(=O)N4CCCC4)cn3C)CC2)c1C	2	0	24*	-3	-5	16	4
CC(=O)Nc1ccc(S(=O)(=O)N(C)CC(=O)NN=Cc2ccncc2)cc1	x	x	x	x	3	x	x
Cc1nc(-n2nc(C3CC3)cc2NC(=O)[C@@H]2COc3ccccc3O2)[nH]c(=O)c1C	x	x	x	x	-8	x	x
c1ccc2c(c1)nc(N1CCOCC1)c1nncn12	-3	i	104*	-1	-16	2	-3
CCNC(=O)CN1C(=O)NC2(CCOc3ccccc32)C1=O (stereo unspecified)	-23	0	-1	-4	-8	x	x
COc1ccccc1-c1nnc2sc(-c3ccc(N(C)C)cc3)nn12	21	0	9	0	-15	x	x
COc1ccc2cc(C(=O)N(C)CC(=O)Nc3ccccc3Br)ccc2c1	-53	-1	31*	-1	7	44*	-6
O=C(Nc1ccc2c(c1)OCO2)c1cc(C2CCCN(C(=O)CCCc3ccccc3)C2)on1 (stereo unspecified)	x	i	23	-5	x	x	x
SMILES	PrP 5UTR inh	Vc quorum ag	PrPC TRFRET	FadD28 binding	SSB-PriA inh	PrPC confirm	LD9 cytotox
O=C(NC1CC1)C1CCCN(C(=O)Nc2ccc(F)cc2)C1 (stereo unspecified)	-15	i	31*	0	-10	15	0
N#CCc1ccc(NC(=O)Nc2cccc(Cl)c2)cc1	-46	i	31*	-5	4	33*	5
CCOC(=O)c1sc(NCc2ccco2)c(-c2nc3ccccc3s2)c1N	-34	i	1	-2	12	x	x
O=C(CN1C(=O)S/C(=C\c2ccc(O)c([N+](=O)[O-])c2)C1=O)Nc1ccc(N2CCOCC2)cc1	-4	i	2	-2	-2	x	x
NC(=O)c1ccc2c(=O)n3c(-c4cc(Cl)c(N)c(Cl)c4)csc3nc2c1	-20	-11	32*	-5	0	1	3
CCOC(=O)c1ccccc1NC(=O)CSc1nnc(NC(=O)Nc2ccc(OC)cc2)s1	x	x	x	x	-7	x	x
O=C(OCC(=O)c1c[nH]c2ccccc12)c1cccc(S(=O)(=O)N2CCCCCC2)c1	-46	i	8	5	1	x	x
NC(Cc1ccccc1)c1nc(-c2ccccc2)no1 (stereo unspecified)	-23	-1	6	0	-7	x	x
O=C(/C=C/c1ccccc1)Nc1ccc2scnc2c1	x	x	x	x	-6	x	x
CN1CCCc2cc(CCNC(=O)COc3ccccc3)ccc21	x	x	x	x	70	x	x
Cc1cc(C)c(C)c(S(=O)(=O)NCc2cccnc2)c1C	-18	0	6	-1	-5	x	x
NC(=O)C1CCN(C(=O)c2cc(-c3ccccc3Cl)nc3ccccc23)CC1	-19	-1	43*	-3	1	43*	-5
Cc1ccc(CN(CC(O)COc2cccc3[nH]cc(C)c23)C(C)(C)C)cc1 (stereo unspecified)	-9	1	-8	-3	1	x	x
O=C(CNC(=O)c1cccnc1)NN=Cc1cc(Br)c(O)c(Br)c1	x	x	x	x	1	x	x
O=S(=O)(c1cccnc1)N1CCN(c2ccc(-c3ccc(F)cc3)nn2)CC1	x	x	x	x	-14	x	x
COC(=O)c1ccccc1NC(=O)Cn1cnc2c(-c3ccc(Cl)cc3)csc2c1=O	x	x	x	x	-6	x	x
NS(=O)(=O)c1ccc(CCNC(=O)c2cc(-c3ccccn3)nc3ccc(Br)cc23)cc1	-36	0	29*	-3	-31	48*	21*
COc1ccc(OC)c(C2C(C(N)=O)=C(C)Nc3nc(-c4cccc(Cl)c4)nn32)c1 (stereo unspecified)	-23	i	42*	-2	-4	34*	0
CCc1ccccc1NC(=O)c1cc(S(=O)(=O)N2CCc3ccccc32)cn1C	-20	i	9	-1	4	x	x
Cc1ccccc1C(=O)NN1C(=O)CSC1=S	-12	1	34*	0	7	11	-6
Cc1nc2c(Br)cc(Br)cc2cc1O	8	-1	103*	-3	-8	108*	-8
O=C(NCc1ccco1)c1cccc(NC(=O)c2ccccc2)c1	-23	x	27*	-5	-9	28*	9
Cn1cccc1C(CNS(=O)(=O)c1ccc2ccccc2c1)N1CCCC1 (stereo unspecified)	x	x	x	x	22	x	x
